Compound activity (PubChem)
D2 PAM-1 = HTS Assay for Positive Allosteric Modulators of the Human D2 Dopamine Receptor: Primary Screen for Potentiators | HEK293 T-REx D2, calcium flux, EC20 dopamine potentiation | potentiation, % at 10 µM | 340,000 compounds, 0.34% hits;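 active = potentiation over 3 SD above the plate norm, cut at about 30% in these data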; note: 0% is about no effect
Target sequence (P14416 whole entry, looked up): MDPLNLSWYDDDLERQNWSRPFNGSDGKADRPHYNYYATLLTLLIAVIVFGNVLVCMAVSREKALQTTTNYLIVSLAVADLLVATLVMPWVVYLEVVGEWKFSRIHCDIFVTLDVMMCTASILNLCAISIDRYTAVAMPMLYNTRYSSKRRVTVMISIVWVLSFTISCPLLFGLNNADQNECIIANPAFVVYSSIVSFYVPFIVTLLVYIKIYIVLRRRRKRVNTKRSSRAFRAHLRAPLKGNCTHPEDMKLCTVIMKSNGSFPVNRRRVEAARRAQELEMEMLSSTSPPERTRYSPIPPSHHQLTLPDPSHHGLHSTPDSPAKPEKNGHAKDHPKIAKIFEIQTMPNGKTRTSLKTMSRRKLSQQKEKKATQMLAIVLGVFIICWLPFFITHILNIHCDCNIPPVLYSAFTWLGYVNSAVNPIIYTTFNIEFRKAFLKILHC
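Tetracycline-induced Hek293 Trex D2 cells, force-coupled to calcium, loaded with no-wash calcium dye. Compound added with 180 s kinetic read for agonism, then EC20 dopamine and a further 180 s read for potentiation.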
D2 ag-1 = Beta-Arrestin HTS for Positive Allosteric Modulators of the Human D2 Dopamine Receptor: Agonists; D(2) dopamine receptor (Homo sapiens), P14416; DiscoveRx PathHunter D2 beta-arrestin, luminescence, 90 min; 100% = 57 uM dopamine signal; activation, % (test concentration not listed); 360,000 compounds, 0.084% hits; in the data active = activation above about 40%; inconclusive = between about 15% and that limit
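Agonist mode: compounds alone added to overnight-plated D2 PathHunter cells for 90 min at 37 C, with 57 uM final dopamine (EC100) defining full response. Beta-arrestin recruitment detected by chemiluminescent reagent, read after 1 h at ambient temperature.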
D2 antagonist = HTS Assay for Allosteric Antagonists of the Human D2 Dopamine Receptor: Primary Screen for Antagonists | D(2) dopamine receptor (Homo sapiens), P14416 | inhibition, % at 10 µM | AID 485344, 2010 | 340,000 compounds, 2% hits | HEK293 TREx D2 cells, calcium flux, dopamine EC80; in the data active = inhibition above about 30%; inactive = below that, where a call was filed; note: 0% is about no effect
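In this primary screen, negative modulation is detected by tracking calcium flux after an EC80 dopamine challenge in inducible HEK293 T-REx D2 cells preexposed to test compound for 180 s.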
D2 PAM-2 = Beta-Arrestin HTS for Positive Allosteric Modulators of the Human D2 Dopamine Receptor: Potentiators | D(2) dopamine receptor (Homo sapiens), P14416 | DiscoveRx D2 beta-arrestin cells, luminescence, 90 min; 100% = 57 uM dopamine signal | potentiation, % (test concentration not listed) | 360,000 compounds, 0.23% hits; in the data active = potentiation above about 50%; inconclusive = mostly about 30% to 49%
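D2 cells co-treated with compound plus 50 nM dopamine (EC20) for 90 min at 37 deg C to detect potentiation. Beta-arrestin recruitment was read as enzyme-fragment luminescence after 1 h at ambient temperature. Full response was set by 57 uM dopamine.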
D2 ag-2 = HTS Assay for Allosteric Agonists of the Human D2 Dopamine Receptor: Primary Screen for Agonists | 340,000 compounds, 0.53% hits | activation, % at 2 µM | HEK293 T-REx D2 cells, calcium flux agonist mode | AID 485358, 2010 | D(2) dopamine receptor (Homo sapiens), P14416;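 active = activation over 3 SD above normal in the single-dose calcium agonist read, cut at about 30% in these data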; note: 0% is about no effect
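HEK293 Trex D2 cells, tetracycline-induced, o/n 30 C 5% CO2; no-wash Ca dye, RT 30–90 min; 10-cycle baseline, 23 nl cpd added, kinetic Ca read 180 s; agonist hits = positive Ca response.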
Active calls of the source: *; ? = inconclusive; · = not tested or not shown. An excerpt weighted towards active compounds, which were near 2.4% of everything screened.

SMILES	D2 PAM-1	D2 ag-1	D2 antagonist	D2 PAM-2	D2 ag-2
O=C(Nc1ccnn1C1CCN(CCCC2CCCC2)CC1)c1ccccc1Cl	-16	-3	-26	-21	5
CC(=O)c1ccc(NC(=O)c2ccc3nc(-c4ccco4)c(-c4ccco4)nc3c2)cc1	·	13	·	76*	·
COc1ccccc1C(C)NCC(=O)NCc1ccc(C)cc1 (configuration not stated)	-28	1	37*	-16	0
Cn1nnc2cc(C(=O)Nc3ccccc3)ccc21	11	-3	13	-2	1
COc1ccc(-c2csc(NCc3ccco3)n2)cc1	8	-6	-10	-9	0
COC(=O)c1sccc1NC(=O)Nc1ccc(C)c(C)c1	-4	-6	-3	0	0
Cc1ccc(N(C(=O)c2csnn2)C(C(=O)NC(C)(C)C)c2cccs2)cc1 (configuration not stated)	9	-1	7	-9	0
Cc1ccc(C(=O)NCCc2csc(C)n2)cc1	2	-7	43*	-2	0
O=C(N[C@H](CO)[C@H](O)c1ccc([N+](=O)[O-])cc1)C(Cl)Cl	·	-5	·	-9	·
O=C(Nc1cccc(F)c1)c1ccc2oc(=O)n(Cc3ccccc3)c2c1	2	·	·	·	2
O=C1CC(N2CCOCC2)C(=O)N1c1ccccc1Cl (configuration not stated)	57*	-5	-11	-2	0
O=C(CCCOc1ccccc1)Nc1nc2ccccc2[nH]1	70*	-2	-2	-1	0
O=C1CCN(Cc2ccccc2)CCN1[C@H](COc1ccccc1)Cc1ccccc1	6	8	-3	-5	7
CCCCn1c(=O)c(Cc2ccccc2)c(O)c2ccccc21	31*	-4	-15	5	0
COc1ccc(C(CNC(=O)CCNS(=O)(=O)c2ccc(Br)cc2)N2CCCC2)cc1 (configuration not stated)	16	-6	-21	-37	0
Cc1c(Cl)cccc1-n1ncc(C(=O)N2CCC(C)CC2)c1C1CCN(C(=O)OC(C)(C)C)CC1	-2	·	·	·	0
COCCn1c(=O)[nH]c2cc(C(=O)OC)ccc2c1=O	12	1	-5	21	1
C(=N\Nc1nc2ccccc2s1)/c1cccs1	-3	1	37*	3	1
O=C(N/N=C/c1cccs1)c1c[nH]c2ccccc12	-19	-4	33*	-25	-1
CCc1nc(N2CCC3(CC2)OCCO3)c2nnn(Cc3ccccc3Cl)c2n1	34*	0	-9	-3	0
CCOC(=O)c1ccc2c(c1)N(Cc1ccc(F)cc1Cl)C(=O)c1ccccc1S2(=O)=O	12	·	·	·	·
COc1ccc(S(=O)(=O)/N=C2/C=CC(=O)C(C)=C2C)cc1	16	11	-2	10	0
CCn1cc(C(=O)N2CCc3ccccc3C2)c(=O)c2cc(S(=O)(=O)N3CCCCC3)ccc21	-21	·	-14	·	68*
CCc1ccc(NCc2cc3cc4c(cc3n(CC(=O)Nc3ccccc3Cl)c2=O)OCO4)cc1	-2	·	·	·	6
Cc1ccc(-c2noc(CN(C3CCCCC3)S(=O)(=O)c3ccc(F)cc3)n2)cc1	-12	·	·	·	·
SMILES	D2 PAM-1	D2 ag-1	D2 antagonist	D2 PAM-2	D2 ag-2
CC(=O)c1ccc(OCC(O)CN2CCN(CC(O)COc3ccc(C(C)=O)cc3)CC2)cc1 (configuration not stated)	-1	-1	-11	1	0
N#Cc1sc2nc(-c3ccccc3)cc(-c3ccco3)c2c1N	0	-2	62*	-6	0
c1ccc(CN2CCN(c3nc4ccccc4n4cnnc34)CC2)cc1	-32	-5	68*	-5	1
C=CCN1C(=O)/C(=C/c2ccc(OC(C)=O)c(OCC)c2[N+](=O)[O-])SC1=S	10	3	30*	5	9
O=C(Nc1ccc(Cl)c([N+](=O)[O-])c1)ONC1=NCCCCC1	·	?	·	54*	·
O=C(Nc1ccc(NC(=O)C2CC2)cn1)c1ccccc1	4	4	36*	1	1
CN(C)CCCN1c2ccccc2CCc2ccc(Cl)cc21	-29	1	89*	-23	2
Cc1ccc(NCc2cccn2-c2nnc(N3CCC(C(=O)NCCc4ccc(Cl)cc4)CC3)s2)cc1	7	·	·	·	-1
Cc1ccc(CN2CCCNC2=O)cc1	·	0	·	-4	·
Cc1ccccc1N(C(=O)c1csnn1)C(C(=O)NC(C)(C)C)c1cccs1 (configuration not stated)	-11	-2	36*	-3	0
CC(C)n1nnnc1SCC(=O)N1N=C(c2cccs2)CC1c1cccs1 (configuration not stated)	-16	3	39*	25	0
Cc1ccc(NC(=O)C2CCN(c3ncnc4c3nc3n4CCCCC3)CC2)cc1Cl	-6	0	-14	-6	0
CN1C2CCC1CC(OC(c1ccccc1)c1ccccc1)C2 (configuration not stated)	-24	-3	36*	-24	0
Nc1cc(C(F)(F)F)ccc1-n1cccc1	-9	0	39*	1	0
CC(C)CN(CC(C)C)c1nnc(NC(=O)Nc2cccc(C(F)(F)F)c2)s1	-1	·	·	·	-1
COC(=O)CN1C(=O)COc2ccc(S(=O)(=O)N3CCOCC3)cc21	6	-1	46*	0	1
CCN(CC)CCNC(=O)C1c2cc(OC)c(OC)cc2C(=O)N(C)C1c1cccs1 (configuration not stated)	·	-4	35*	-30	-1
CCN1C(=O)/C(=C\C=C\c2ccccc2[N+](=O)[O-])SC1=S	-3	1	-1	-2	0
CCN(CC(=O)NCc1ccc(Cl)cc1)C(=O)COc1cccc(Cl)c1	-9	-6	33*	-62	1
Nc1cnccc1C(=O)O	-12	?	43*	?	4
Cc1cc(NC(=O)c2ccc3c(c2)OCO3)ccc1NC(=O)c1ccco1	-9	-3	-11	1	-1
Cc1cccc(C)c1NCc1n[nH]c(=S)n1-c1ccccc1	8	4	51*	-3	-2
CC(=O)N1CCN(C(=S)NC(=O)C23CC4CC(CC(C4)C2)C3)CC1	34*	-1	-3	-13	0
Cc1ccc(-n2nc(C)c3nc(CCC(=O)Nc4cccc(F)c4)c(=O)n(C)c32)cc1	2	·	·	·	·
O=C(C[n+]1ccc2ccccc2c1)Nc1cc(C(F)(F)F)ccc1Cl	-21	-1	54*	-33	1
